Screening data as filed in PubChem BioAssay.
The list is not random: actives were taken first. Their share in the collection is about 2.4%.
D2 antagonist: D2 dopamine receptor (human) antagonism | P14416 | HEK293 TREx D2 cells, calcium flux, dopamine EC80 | inhibition, % at 10 µM | 2% of 340,000 active; in the data active = inhibition above about 30%; inactive = below that, where a call was filed; also: 0% is about no effect
Target sequence (P14416 whole entry, looked up): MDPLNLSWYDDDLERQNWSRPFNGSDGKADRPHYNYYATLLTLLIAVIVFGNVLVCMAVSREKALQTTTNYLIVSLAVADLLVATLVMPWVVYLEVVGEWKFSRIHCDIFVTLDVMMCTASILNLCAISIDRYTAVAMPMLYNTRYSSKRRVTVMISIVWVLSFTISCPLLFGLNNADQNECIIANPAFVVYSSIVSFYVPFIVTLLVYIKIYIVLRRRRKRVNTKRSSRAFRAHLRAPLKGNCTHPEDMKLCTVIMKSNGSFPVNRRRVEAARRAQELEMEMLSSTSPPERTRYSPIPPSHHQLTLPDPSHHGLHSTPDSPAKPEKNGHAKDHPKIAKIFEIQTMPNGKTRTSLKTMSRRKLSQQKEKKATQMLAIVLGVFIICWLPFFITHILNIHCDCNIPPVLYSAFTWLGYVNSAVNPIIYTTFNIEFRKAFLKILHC
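Tetracycline-induced HEK293 T-REx cells expressing D2 force-coupled to calcium signalling were dye-loaded, exposed to compound for 180 s, then challenged with an EC80 of dopamine; calcium flux was followed kinetically for a further 180 s.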
D2 ag-1: human D2 receptor agonism in beta-arrestin assay. 0.084% of 360,000 active. AID 624465. DiscoveRx PathHunter D2 beta-arrestin, luminescence, 90 min; 100% = 57 uM dopamine signal. activation, % (no concentration beside the values); in the data active = activation above about 40%; inconclusive = between about 15% and that limit
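DiscoveRx PathHunter D2 beta-arrestin cells (2,100/well) attached overnight, then compound-stimulated 90 min at 37 C in HBSS/10 mM HEPES/0.1% Tween-20 buffer; beta-galactosidase complementation read by luminescence after 1 h at ambient temperature. Dopamine 57 uM final (EC100) as control.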
D2 PAM-1: positive allosteric modulators of human D2 dopamine receptor. P14416. DiscoveRx D2 beta-arrestin cells, luminescence, 90 min; 100% = 57 uM dopamine signal. 0.23% of 360,000 active. potentiation, % (concentration not given with the values). AID 624464; in the data active = potentiation above about 50%; inconclusive = mostly about 30% to 49%
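PathHunter beta-arrestin assay in DiscoveRx D2 cells. Compounds were added with an EC20 of dopamine (50 nM final) for 90 min at 37 deg C. Luminescence was read 1 h after detection reagent, with 57 uM dopamine as the EC100 control.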
D2 ag-2: activates the human D2 dopamine receptor; P14416; AID 485358; activation, % at 2 µM; 0.53% of 340,000 active; HEK293 T-REx D2 cells, calcium flux agonist mode;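 active = activation over 3 SD above normal in the single-dose calcium agonist read, cut at about 30% in these data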; also: 0% is about no effect
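Calcium-flux readout, 1 cycle/sec over 180 s following compound pin transfer, in inducible HEK293 Trex D2 cells (force-coupled); dopamine controls included. Positive calcium responses during this window marked compounds as potential agonists.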
D2 PAM-2: D2 dopamine receptor (human) potentiation; 0.34% of 340,000 active; potentiation, % at 10 µM; AID 485347; HEK293 T-REx D2, calcium flux, EC20 dopamine potentiation;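 active = potentiation over 3 SD above the plate norm, cut at about 30% in these data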; also: 0% is about no effect
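Calcium flux readout, no-wash dye, 1 read/s. Inducible HEK293 Trex D2 line, overnight 30 C. Compound alone 180 s (agonist flags), then EC20 dopamine, another 180 s to score potentiation.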
* hit, by the source's call; ? = inconclusive; / = not tested or not shown.

SMILES	D2 antagonist	D2 ag-1	D2 PAM-1	D2 ag-2	D2 PAM-2
CCCCN(C)CCNC(=O)C1CCN(c2nc3ccc(CC)cc3s2)CC1	/	/	/	2	-5
C(=N\Nc1nc2ccccc2s1)/c1cccs1	37*	1	3	1	-3
Cc1cc(C)n2nc(-c3cccnc3)nc2n1	-14	-2	2	-1	4
COc1ccc2c(c1)c1c(c(=O)n(Cc3ccccc3)c(=O)n1Cc1cccc(Cl)c1)n2C	/	/	/	0	2
Cc1ccccc1OCCCCN1CCCCC1	50*	-6	-20	1	-16
COc1cccc(C(=O)NCCCNC(=O)c2cccnc2)c1	39*	-4	-1	-1	-25
ON=C1c2ccccc2-c2ccc(O)cc21	/	-6	-18	/	/
COc1ccc(COC(=O)NC2CCN(S(=O)(=O)c3ccc(OC)cc3)CC2)cc1	-8	0	-4	-1	11
O=C(Nc1ccc(Cl)c(C(F)(F)F)c1)N1CCCC(O)C1 (stereo unspecified)	30*	-1	-26	0	4
CN(C)CCC=C1c2ccccc2CCc2ccccc21	64*	-4	-36	0	-29
COc1ccc(Nc2cc3n(c(=O)n2)CCc2cc(OC)c(OC)cc2-3)cc1	-8	1	-4	0	6
Cc1ccc(Cn2ncc3c(N4CCN(C)CC4)ncnc32)cc1	55*	5	-11	0	-33
CSc1ccc(Cl)c(C(=O)N(C)CC(=O)Nc2ccc(N3CCOCC3)cc2)c1	-8	-2	-4	1	-1
Cc1c(CC(=O)N[C@@H](C)C(=O)O)c(=O)oc2cc3c(cc12)CCC(C)(C)O3	36*	-2	-3	0	-6
N#CCCn1cc(CNC2CCC(O)CC2)c2ccccc21 (stereo unspecified)	5	-2	-2	0	30*
COC(=O)CN1C(=O)COc2ccc(Cl)cc21	-9	-3	-4	0	7
Cc1ccc(-c2nn(-c3ccccc3Cl)cc2C(=O)NCC2CCCO2)cc1 (stereo unspecified)	31*	-6	-36	0	-2
O=C(Cn1cc([N+](=O)[O-])cn1)NCCc1nc2ccccc2[nH]1	-1	-7	0	2	4
Cc1cc(C)cc(C(=O)N2CC(=O)Nc3ccc(C)cc3C2c2ccccc2)c1 (stereo unspecified)	/	/	/	-2	-1
COc1ccccc1-c1cc(C(=O)NCc2ccccc2)no1	81*	1	-20	0	-26
CCN(CC)c1ccc(NC(=O)C2CC(=O)N(Cc3ccccc3)C2)cc1 (stereo unspecified)	1	4	-1	0	3
CC1CCCCC1NC(=O)CSc1nc2ccccc2[nH]1 (stereo unspecified)	-15	-3	-1	-3	37*
COc1cc(CN2CCC(Cc3ccccc3)CC2)c([N+](=O)[O-])cc1OC	15	-4	-21	1	-2
COc1cc(C(C)=O)ccc1OCCN1CCC(Cc2ccccc2)CC1	-15	-6	-20	0	-12
C=C(C)c1cc2c(ccc3ccc(=O)oc32)o1	/	7	-16	/	/
SMILES	D2 antagonist	D2 ag-1	D2 PAM-1	D2 ag-2	D2 PAM-2
O=C(Nc1nc(-c2ccccc2)cs1)c1ccco1	28	1	-7	-1	-8
COC(=O)c1ccc(NC(=O)c2cn(-c3ccccc3)nc2-c2ccncc2)cc1	91*	4	-13	0	-19
CCCN[C@H]1CCc2nc(N)sc2C1	/	74*	80*	/	/
C#CCn1cc(CNC[C@H]2O[C@@H](n3cnc4c(=O)[nH]c(N)nc43)[C@H](O)[C@@H]2O)c2ccccc21	/	-7	-3	/	/
CCCN1C2CCCC1CC(NC(=S)Nc1cccc(C)c1C)C2 (stereo unspecified)	-16	-3	-13	0	-10
Cn1cc(/C=N/NC(=O)c2cc3cc(Br)ccc3o2)c2ccccc21	66*	-3	-9	0	-21
COc1ccc(CN2CCC(n3nccc3NC(=O)c3ccc4c(c3)OCO4)CC2)cc1C	45*	2	-32	1	-12
